According to publication PMC7862700, “An all-to-all approach to the identification of sequence-specific readers for epigenetic DNA modifications on cytosine”:

Tests used:
Assay in all cases: DAPPL (digital affinity profiling via proximity ligation, sequencing); 10 mM Tris-HCl pH 7.5, 50 mM NaCl, 1 mM DTT, 4% glycerol, room temperature, 30 min; GST-TFs on glutathione beads, 16-mer random dsDNA library, 0.1% formaldehyde crosslink after washing; high values mean tight binding
[1] = target: T1, FLI1 (Homo sapiens, UniProt Q01543 1-452); details: protein: recombinant; tags: N-terminal GST; dsDNA, one strand shown
T1 sequence: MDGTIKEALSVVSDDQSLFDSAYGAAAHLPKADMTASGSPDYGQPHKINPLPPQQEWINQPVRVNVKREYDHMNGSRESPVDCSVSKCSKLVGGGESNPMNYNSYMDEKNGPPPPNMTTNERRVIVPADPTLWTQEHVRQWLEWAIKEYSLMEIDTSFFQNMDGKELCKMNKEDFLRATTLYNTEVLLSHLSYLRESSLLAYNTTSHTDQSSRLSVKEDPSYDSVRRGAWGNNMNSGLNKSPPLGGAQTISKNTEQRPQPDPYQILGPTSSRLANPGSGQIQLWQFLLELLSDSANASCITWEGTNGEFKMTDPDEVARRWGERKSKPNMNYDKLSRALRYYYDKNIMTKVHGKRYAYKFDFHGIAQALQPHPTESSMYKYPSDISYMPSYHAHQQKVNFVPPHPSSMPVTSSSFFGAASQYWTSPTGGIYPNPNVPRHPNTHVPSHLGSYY
How it was run: (§1)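 Binding signal is defined as a hexamer's read frequency for one factor over its frequency for the tag-only sample. To obtain reads, GST-fused human transcription factors were expressed in yeast, captured on glutathione beads, barcoded with DNA and pooled with that sample. Pools met 200 nmole of a 16-mer random double-stranded DNA library in Tris/NaCl/DTT/glycerol buffer for 30 min at room temperature before washing, 0.1% formaldehyde crosslinking, proximity ligation (BsaI/T4 ligase, 1 h, 37 °C), PCR and Illumina NextSeq500 sequencing.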

[2] = target: T2, ELK1 (Homo sapiens, UniProt P19419 1-428); details: protein: recombinant; tags: N-terminal GST; dsDNA, one strand shown
T2 sequence: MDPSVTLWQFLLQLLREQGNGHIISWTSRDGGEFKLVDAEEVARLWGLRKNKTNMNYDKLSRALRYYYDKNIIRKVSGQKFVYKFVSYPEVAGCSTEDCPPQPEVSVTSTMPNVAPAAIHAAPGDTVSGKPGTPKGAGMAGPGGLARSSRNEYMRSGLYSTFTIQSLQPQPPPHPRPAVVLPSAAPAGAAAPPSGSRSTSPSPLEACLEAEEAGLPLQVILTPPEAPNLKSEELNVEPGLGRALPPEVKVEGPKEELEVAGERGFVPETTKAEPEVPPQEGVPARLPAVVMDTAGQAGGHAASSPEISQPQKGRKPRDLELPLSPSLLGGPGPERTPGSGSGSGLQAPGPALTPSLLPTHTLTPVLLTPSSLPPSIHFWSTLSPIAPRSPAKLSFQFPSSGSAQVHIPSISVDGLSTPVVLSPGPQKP
How it was run: as §1

[3] = target: T3, GABPA (Homo sapiens, UniProt Q06546 1-454); details: protein: recombinant; tags: N-terminal GST; dsDNA, one strand shown
T3 sequence: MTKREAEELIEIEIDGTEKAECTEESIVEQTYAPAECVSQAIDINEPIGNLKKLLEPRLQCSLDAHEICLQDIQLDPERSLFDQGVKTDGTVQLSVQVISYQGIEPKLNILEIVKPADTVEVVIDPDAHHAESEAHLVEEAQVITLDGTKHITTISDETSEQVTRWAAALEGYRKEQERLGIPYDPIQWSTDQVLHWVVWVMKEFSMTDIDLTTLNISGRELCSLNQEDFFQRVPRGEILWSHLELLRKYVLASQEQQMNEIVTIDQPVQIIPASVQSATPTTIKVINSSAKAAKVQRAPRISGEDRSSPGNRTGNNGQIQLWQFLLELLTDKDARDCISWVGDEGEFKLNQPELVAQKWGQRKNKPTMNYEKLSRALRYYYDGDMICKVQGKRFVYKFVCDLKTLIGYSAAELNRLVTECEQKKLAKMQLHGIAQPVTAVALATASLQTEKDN
How it was run: as §1

[4] = target: T4, ERG (Homo sapiens, UniProt P11308 1-479); details: protein: recombinant; tags: N-terminal GST; dsDNA, one strand shown
T4 sequence: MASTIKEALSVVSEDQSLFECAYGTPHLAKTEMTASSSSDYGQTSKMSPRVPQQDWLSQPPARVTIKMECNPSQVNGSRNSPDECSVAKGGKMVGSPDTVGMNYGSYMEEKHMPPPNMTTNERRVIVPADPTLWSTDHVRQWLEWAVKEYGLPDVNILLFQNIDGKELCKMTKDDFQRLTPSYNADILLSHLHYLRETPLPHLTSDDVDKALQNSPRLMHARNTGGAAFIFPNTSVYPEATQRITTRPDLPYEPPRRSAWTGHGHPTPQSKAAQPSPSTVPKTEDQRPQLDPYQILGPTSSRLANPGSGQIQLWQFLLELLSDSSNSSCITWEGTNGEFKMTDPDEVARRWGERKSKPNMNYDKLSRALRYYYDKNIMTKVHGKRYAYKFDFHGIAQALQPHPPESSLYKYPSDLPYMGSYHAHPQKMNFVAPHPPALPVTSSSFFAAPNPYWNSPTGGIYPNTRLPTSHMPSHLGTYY
How it was run: as §1

[5] = target: ELF1 (Homo sapiens, UniProt P32519 1-619); details: protein: recombinant; tags: N-terminal GST; dsDNA, one strand shown
How it was run: as §1

[6] = target: T5, EHF (Homo sapiens, UniProt Q9NZC4 1-300); details: protein: recombinant; tags: N-terminal GST; dsDNA, one strand shown
T5 sequence: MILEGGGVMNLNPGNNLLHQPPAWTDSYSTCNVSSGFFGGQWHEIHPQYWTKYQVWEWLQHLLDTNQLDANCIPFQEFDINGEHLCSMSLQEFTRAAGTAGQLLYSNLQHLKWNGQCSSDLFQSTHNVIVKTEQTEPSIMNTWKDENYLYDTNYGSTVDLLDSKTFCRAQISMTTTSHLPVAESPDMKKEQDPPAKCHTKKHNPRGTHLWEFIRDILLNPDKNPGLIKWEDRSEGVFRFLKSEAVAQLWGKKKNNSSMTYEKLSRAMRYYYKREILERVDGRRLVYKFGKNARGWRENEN
How it was run: as §1

[7] = target: SPI1 (Homo sapiens, UniProt P17947 1-270); details: protein: recombinant; tags: N-terminal GST; dsDNA, one strand shown
How it was run: as §1

[8] = target: SPIB (Homo sapiens, UniProt Q01892 1-262); details: protein: recombinant; tags: N-terminal GST; dsDNA, one strand shown
How it was run: as §1

[9] = target: T6, ELK3 (Homo sapiens, UniProt P41970 1-407); details: protein: recombinant; tags: N-terminal GST; dsDNA, one strand shown
T6 sequence: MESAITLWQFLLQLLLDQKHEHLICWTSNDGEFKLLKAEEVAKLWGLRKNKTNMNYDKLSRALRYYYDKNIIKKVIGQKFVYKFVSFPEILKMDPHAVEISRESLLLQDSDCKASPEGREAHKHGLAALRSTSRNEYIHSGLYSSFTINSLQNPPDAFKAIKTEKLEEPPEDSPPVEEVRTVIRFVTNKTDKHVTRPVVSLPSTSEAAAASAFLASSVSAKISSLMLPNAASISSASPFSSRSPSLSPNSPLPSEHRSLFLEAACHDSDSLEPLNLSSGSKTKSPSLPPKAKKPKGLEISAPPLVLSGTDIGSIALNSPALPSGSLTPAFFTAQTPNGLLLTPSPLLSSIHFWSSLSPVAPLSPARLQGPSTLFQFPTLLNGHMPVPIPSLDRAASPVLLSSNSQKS
How it was run: as §1

[10] = target: T7, FEV (Homo sapiens, UniProt Q99581 1-238); details: protein: recombinant; tags: N-terminal GST; dsDNA, one strand shown
T7 sequence: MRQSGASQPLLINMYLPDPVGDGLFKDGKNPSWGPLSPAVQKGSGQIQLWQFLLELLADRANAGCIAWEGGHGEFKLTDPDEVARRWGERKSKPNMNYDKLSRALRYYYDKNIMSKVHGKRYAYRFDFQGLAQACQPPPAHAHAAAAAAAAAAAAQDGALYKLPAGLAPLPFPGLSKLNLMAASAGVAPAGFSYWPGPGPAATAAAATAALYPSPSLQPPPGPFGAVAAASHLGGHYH
How it was run: as §1

[11] = target: ETV5 (Homo sapiens, UniProt P41161 1-510); details: protein: recombinant; tags: N-terminal GST; dsDNA, one strand shown
How it was run: as §1

[12] = target: HSF1 (Homo sapiens, UniProt Q00613 1-529); details: protein: recombinant; tags: N-terminal GST; chain copies: 3; dsDNA, one strand shown
How it was run: as §1

[13] = target: T8, SPIC (Homo sapiens, UniProt Q8N5J4 1-248); details: protein: recombinant; tags: N-terminal GST; dsDNA, one strand shown
T8 sequence: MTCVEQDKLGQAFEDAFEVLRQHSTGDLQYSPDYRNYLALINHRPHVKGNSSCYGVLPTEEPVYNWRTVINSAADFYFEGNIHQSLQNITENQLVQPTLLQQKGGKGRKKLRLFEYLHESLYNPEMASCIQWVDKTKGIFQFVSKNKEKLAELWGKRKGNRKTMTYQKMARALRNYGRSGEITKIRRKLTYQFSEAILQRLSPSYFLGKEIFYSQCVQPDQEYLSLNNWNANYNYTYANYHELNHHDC
How it was run: as §1

[14] = target: ELF4 (Homo sapiens, UniProt Q99607 1-663); details: protein: recombinant; tags: N-terminal GST; dsDNA, one strand shown
How it was run: as §1

[15] = target: T9, ELK4 (Homo sapiens, UniProt P28324-2 1-405); details: protein: recombinant; tags: N-terminal GST; dsDNA, one strand shown
T9 sequence: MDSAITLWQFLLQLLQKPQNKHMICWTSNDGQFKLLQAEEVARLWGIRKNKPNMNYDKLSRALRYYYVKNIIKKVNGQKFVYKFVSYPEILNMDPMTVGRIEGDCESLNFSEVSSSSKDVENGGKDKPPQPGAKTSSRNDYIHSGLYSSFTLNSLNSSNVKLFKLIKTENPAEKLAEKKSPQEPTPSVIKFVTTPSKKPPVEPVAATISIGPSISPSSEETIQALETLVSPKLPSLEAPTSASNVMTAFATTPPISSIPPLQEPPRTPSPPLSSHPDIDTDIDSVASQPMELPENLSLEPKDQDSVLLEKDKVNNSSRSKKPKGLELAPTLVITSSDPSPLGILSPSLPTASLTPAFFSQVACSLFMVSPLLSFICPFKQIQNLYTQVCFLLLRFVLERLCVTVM
How it was run: as §1

[16] = target: T10, ETV2 (Homo sapiens, UniProt O00321 1-342); details: protein: recombinant; tags: N-terminal GST; dsDNA, one strand shown
T10 sequence: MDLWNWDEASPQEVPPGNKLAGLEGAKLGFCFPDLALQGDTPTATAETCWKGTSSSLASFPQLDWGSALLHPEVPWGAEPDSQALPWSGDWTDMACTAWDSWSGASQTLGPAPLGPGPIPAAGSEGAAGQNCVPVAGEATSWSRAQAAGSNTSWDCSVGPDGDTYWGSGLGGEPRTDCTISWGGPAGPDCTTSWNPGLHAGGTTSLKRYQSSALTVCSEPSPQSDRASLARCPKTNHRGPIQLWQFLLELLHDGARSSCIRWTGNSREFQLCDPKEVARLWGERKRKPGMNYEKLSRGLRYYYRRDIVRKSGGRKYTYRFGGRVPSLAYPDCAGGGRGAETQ
How it was run: as §1

[17] = target: T11, ELF3 (Homo sapiens, UniProt P78545 1-371); details: protein: recombinant; tags: N-terminal GST; dsDNA, one strand shown
T11 sequence: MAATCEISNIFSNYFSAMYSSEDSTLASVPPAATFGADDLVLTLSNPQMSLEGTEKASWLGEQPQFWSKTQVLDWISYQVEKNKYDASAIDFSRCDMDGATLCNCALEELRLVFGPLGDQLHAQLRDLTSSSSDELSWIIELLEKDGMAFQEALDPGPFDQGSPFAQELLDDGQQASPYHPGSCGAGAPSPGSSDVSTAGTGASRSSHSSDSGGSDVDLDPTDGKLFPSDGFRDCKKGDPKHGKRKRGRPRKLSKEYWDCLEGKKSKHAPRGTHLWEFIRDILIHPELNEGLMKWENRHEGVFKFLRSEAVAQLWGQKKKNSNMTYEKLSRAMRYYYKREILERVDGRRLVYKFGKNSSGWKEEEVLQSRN
How it was run: as §1

[18] = target: CRX (Homo sapiens, UniProt O43186 1-299); details: protein: recombinant; tags: N-terminal GST; dsDNA, one strand shown
How it was run: as §1

[19] = target: ETV1 (Homo sapiens, UniProt P50549 1-477); details: protein: recombinant; tags: N-terminal GST; dsDNA, one strand shown
How it was run: as §1

Chain of ELF1 (P32519 whole entry): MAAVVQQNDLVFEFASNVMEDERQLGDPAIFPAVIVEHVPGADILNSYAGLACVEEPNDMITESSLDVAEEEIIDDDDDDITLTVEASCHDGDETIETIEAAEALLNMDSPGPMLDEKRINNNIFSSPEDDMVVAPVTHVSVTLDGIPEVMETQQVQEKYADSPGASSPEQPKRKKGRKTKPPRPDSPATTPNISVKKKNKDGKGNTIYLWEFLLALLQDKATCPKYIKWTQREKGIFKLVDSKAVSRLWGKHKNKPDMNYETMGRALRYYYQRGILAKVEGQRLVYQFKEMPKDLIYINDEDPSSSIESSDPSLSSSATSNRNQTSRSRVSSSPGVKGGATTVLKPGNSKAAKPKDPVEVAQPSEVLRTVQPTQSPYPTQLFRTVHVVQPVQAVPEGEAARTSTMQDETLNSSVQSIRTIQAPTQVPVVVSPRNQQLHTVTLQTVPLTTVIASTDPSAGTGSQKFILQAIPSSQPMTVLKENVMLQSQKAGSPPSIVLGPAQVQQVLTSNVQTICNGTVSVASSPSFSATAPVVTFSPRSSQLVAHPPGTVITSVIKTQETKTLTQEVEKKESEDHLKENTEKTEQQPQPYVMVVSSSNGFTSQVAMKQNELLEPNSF
Chain of ETV5 (P41161 whole entry): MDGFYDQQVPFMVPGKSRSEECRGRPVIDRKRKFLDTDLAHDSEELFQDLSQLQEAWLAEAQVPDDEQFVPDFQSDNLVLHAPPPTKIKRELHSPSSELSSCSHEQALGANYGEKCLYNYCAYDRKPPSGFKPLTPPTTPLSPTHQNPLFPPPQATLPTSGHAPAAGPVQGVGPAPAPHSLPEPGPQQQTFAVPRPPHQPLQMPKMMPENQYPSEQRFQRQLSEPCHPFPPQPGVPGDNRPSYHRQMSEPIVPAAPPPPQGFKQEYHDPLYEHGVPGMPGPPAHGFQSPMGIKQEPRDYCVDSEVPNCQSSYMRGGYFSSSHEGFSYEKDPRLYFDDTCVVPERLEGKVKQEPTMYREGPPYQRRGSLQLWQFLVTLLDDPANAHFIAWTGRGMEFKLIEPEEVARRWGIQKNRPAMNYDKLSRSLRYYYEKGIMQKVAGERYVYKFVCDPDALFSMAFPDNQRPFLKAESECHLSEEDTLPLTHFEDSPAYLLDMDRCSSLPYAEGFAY
Chain of SPIB (Q01892 whole entry): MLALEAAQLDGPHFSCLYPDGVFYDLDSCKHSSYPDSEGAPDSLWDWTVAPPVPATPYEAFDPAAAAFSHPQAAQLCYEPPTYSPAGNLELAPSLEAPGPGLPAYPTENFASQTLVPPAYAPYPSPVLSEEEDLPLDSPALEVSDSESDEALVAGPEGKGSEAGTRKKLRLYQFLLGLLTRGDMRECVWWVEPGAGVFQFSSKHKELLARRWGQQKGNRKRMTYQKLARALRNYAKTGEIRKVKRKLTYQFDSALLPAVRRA
Chain of ETV1 (P50549 whole entry): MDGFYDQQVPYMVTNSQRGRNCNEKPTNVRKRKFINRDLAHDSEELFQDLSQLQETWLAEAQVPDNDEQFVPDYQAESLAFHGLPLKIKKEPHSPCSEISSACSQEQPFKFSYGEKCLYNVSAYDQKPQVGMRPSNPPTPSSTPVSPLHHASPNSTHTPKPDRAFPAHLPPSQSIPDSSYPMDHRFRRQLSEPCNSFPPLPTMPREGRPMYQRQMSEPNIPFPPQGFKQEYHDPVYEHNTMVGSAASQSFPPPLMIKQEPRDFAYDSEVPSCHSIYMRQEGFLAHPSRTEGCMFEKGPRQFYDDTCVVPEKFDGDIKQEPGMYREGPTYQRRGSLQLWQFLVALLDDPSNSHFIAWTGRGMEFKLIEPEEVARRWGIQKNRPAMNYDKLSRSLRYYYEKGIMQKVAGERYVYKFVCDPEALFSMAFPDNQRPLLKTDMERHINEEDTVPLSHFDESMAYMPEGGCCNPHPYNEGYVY
Chain of CRX (O43186 whole entry): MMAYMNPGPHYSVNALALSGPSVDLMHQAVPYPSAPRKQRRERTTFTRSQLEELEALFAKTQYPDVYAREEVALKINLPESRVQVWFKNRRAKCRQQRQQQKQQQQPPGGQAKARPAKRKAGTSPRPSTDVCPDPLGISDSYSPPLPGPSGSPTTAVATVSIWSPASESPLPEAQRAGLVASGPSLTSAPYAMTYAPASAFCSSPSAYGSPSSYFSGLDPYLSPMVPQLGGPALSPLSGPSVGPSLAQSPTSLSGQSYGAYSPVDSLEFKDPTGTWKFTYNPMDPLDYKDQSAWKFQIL
Chain of HSF1 (Q00613 whole entry): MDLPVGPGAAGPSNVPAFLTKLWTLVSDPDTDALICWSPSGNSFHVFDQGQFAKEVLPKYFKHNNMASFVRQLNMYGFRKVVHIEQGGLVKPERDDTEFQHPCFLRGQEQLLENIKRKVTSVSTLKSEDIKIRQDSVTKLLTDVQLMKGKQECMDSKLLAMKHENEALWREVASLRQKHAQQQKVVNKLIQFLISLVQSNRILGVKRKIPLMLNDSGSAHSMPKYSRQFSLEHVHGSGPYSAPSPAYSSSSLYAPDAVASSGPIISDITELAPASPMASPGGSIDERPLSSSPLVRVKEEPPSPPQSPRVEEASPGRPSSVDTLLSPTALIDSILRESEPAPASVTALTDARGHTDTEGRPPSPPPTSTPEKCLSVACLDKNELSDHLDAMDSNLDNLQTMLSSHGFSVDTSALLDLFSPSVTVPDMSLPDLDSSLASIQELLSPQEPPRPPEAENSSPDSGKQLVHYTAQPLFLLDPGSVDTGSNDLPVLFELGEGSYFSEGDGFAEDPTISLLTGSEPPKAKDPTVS
Chain of ELF4 (Q99607 whole entry): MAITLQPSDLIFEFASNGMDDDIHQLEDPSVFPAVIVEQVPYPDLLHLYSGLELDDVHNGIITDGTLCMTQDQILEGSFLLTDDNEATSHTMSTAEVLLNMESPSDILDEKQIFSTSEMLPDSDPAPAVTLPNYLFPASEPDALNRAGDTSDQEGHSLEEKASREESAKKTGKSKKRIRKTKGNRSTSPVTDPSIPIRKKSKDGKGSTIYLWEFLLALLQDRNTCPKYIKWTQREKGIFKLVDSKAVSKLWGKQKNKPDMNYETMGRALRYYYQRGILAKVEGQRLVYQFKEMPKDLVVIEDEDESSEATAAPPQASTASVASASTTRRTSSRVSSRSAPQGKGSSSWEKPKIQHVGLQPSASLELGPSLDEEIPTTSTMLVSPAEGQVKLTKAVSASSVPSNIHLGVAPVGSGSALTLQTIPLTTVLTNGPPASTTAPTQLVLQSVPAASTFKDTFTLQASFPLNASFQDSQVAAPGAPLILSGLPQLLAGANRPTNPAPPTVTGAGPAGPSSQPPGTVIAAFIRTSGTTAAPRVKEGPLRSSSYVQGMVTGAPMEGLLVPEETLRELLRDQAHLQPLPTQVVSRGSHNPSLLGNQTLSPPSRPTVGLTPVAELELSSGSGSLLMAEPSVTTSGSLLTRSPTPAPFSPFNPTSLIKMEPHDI

## AGCTTC
[1]
  binding signal: 1.64 fold enrichment (6-mer frequency, TF over GST control)
[2]
  binding signal: 1.86 fold enrichment (6-mer frequency, TF over GST control)
[3]
  binding signal: 1.71 fold enrichment (6-mer frequency, TF over GST control)
[4]
  binding signal: 1.83 fold enrichment (6-mer frequency, TF over GST control)
[5]
  binding signal: 1.66 fold enrichment (6-mer frequency, TF over GST control)
[6]
  binding signal: 1.83 fold enrichment (6-mer frequency, TF over GST control)
[7]
  binding signal: 1.74 fold enrichment (6-mer frequency, TF over GST control)
[8]
  binding signal: 1.78 fold enrichment (6-mer frequency, TF over GST control)
[9]
  binding signal: 2.06 fold enrichment (6-mer frequency, TF over GST control)
[10]
  binding signal: 1.84 fold enrichment (6-mer frequency, TF over GST control)
[11]
  binding signal: 1.85 fold enrichment (6-mer frequency, TF over GST control)
[12]
  binding signal: 1.93 fold enrichment (6-mer frequency, TF over GST control)
[13]
  binding signal: 1.75 fold enrichment (6-mer frequency, TF over GST control)
[14]
  binding signal: 1.67 fold enrichment (6-mer frequency, TF over GST control)
[15]
  binding signal: 1.64 fold enrichment (6-mer frequency, TF over GST control)
[16]
  binding signal: 1.74 fold enrichment (6-mer frequency, TF over GST control)
[17]
  binding signal: 1.58 fold enrichment (6-mer frequency, TF over GST control)
[18]
  binding signal: 1.62 fold enrichment (6-mer frequency, TF over GST control)
[19]
  binding signal: 1.62 fold enrichment (6-mer frequency, TF over GST control)
